Measured values published in PubChem BioAssay (EPA / NIEHS).
Calls of active or inactive are those of the source. Rule for the calls: active = hit-call score of the fitted dose curve at least 0.9, where 1 is the maximum; inactive = score below 0.9.

Columns and labels:
Settings in all cases: mRNA level, 48 h; actives raise or lower the signal
[1] = read-out: Hypoxia-inducible factor 1-alpha (Homo sapiens) (UniProt Q16665); test: LTEA_HepaRG_HIF1A: Life Technologies and Expression Analysis (LTEA) Assay for Hypoxia-inducible factor 1 (HIF1A) Trancription factor using HepaRG (AID 2283503)
Summary of the method: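 Differentiated HepaRG cells in serum-free induction medium exposed 48 h, in duplicate, to 8-point half-log series from 100 uM in 0.5% DMSO. HIF1A mRNA measured by TaqMan qRT-PCR, normalized to ACTB/GAPDH/POLR2A, fitted bidirectionally versus DMSO.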

[2] = read-out: 3-Hydroxy-3-Methylglutaryl-CoA Synthase 2 (HMGCS2), HMGCS2 (gene 3158); test: LTEA_HepaRG_HMGCS2: Life Technologies and Expression Analysis (LTEA) Assay for 3-Hydroxy-3-Methylglutaryl-CoA Synthase 2 (HMGCS2) using HepaRG (AID 2283504)
Summary of the method: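 This steatosis marker was read as HMGCS2 mRNA change in HepaRG cells treated 48 h with up to 100 uM chemical. Normalisation used housekeeping genes; activity in either direction was fitted relative to 0.5% DMSO vehicle.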

HGF (gene 3082) = test: LTEA_HepaRG_HGF: Life Technologies and Expression Analysis (LTEA) Assay for Hepatocyte Growth Facto (HGF) using HepaRG (AID 2283505)
Summary of the method: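 Using HepaRG monolayers kept in 0.5% DMSO, chemicals were tested in duplicate over eight half-log concentrations from 100 uM for 48 h. Endpoint: HGF mRNA change relative to DMSO, normalized to ACTB/GAPDH/POLR2A.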

[3] = read-out: Insulin Like Growth Factor 1 (IGF1), IGF1 (gene 3479); test: LTEA_HepaRG_IGF1: Life Technologies and Expression Analysis (LTEA) Assay for Insulin Like Growth Factor 1 (IGF1) using HepaRG (AID 2283506)
Summary of the method: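 HepaRG, plated 48 h, then switched to serum-free induction media; test chemical 8-pt half-log from 100 uM (0.5% DMSO), duplicate, 48 h. Lysis in RLT, TaqMan qRT-PCR, norm. ACTB/GAPDH/POLR2A. Bidirectional fit vs DMSO.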

[4] = read-out: Intercellular Adhesion Molecule 1 (ICAM1), ICAM1 (gene 3383); test: LTEA_HepaRG_ICAM1: Life Technologies and Expression Analysis (LTEA) Assay for Intercellular Adhesion Molecule 1 (ICAM1) using HepaRG (AID 2283507)
Summary of the method: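 Using the human liver line HepaRG, compounds are tested in duplicate over 48 h at concentrations up to 100 uM. Expression is determined by TaqMan qRT-PCR, normalized to endogenous controls, and analysed relative to 0.5% DMSO vehicle.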

[5] = read-out: Insulin-like growth factor-binding protein 1 (IGFBP1), IGFBP1 (gene 3484); test: LTEA_HepaRG_IGFBP1: Life Technologies and Expression Analysis (LTEA) Assay for Insulin-like growth factor-binding protein 1 (IGFBP1) using HepaRG (AID 2283508)
Summary of the method: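 HepaRG, 48 h, 8 conc. (max 100 uM, half-log), duplicates, 0.5% DMSO. Readout: TaqMan qRT-PCR, ACTB/GAPDH/POLR2A normalisation. Fit: bidirectional vs DMSO.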

[6] = read-out: Interleukin 6 (IL6), IL6 (gene 3569); test: LTEA_HepaRG_IL6: Life Technologies and Expression Analysis (LTEA) Assay for Interleukin 6 (IL6) using HepaRG (AID 2283509)
Summary of the method: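 HepaRG, ~100,000 cells/well, 48 h pre-culture; serum-free induction medium; cmpd 8-pt half-log from 100 uM, 0.5% DMSO, duplicate, 48 h. Lysis in RLT, TaqMan qRT-PCR; gain or loss vs DMSO.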

[7] = read-out: Potassium channel subfamily K member 1 (KCNK1), KCNK1 (gene 3775); test: LTEA_HepaRG_KCNK1: Life Technologies and Expression Analysis (LTEA) Assay for Potassium channel subfamily K member 1 (KCNK1) using HepaRG (AID 2283511)
Summary of the method: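 Gain or loss of KCNK1 mRNA is the read-out, quantified by qRT-PCR against three housekeeping genes after 48 h chemical treatment of human HepaRG liver cells. Concentrations ran from 100 uM downward in half-log steps, vehicle 0.5% DMSO.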

[8] = read-out: Keratin 19 (KRT19), KRT19 (gene 3880); test: LTEA_HepaRG_KRT19: Life Technologies and Expression Analysis (LTEA) Assay for Keratin 19 (KRT19) using HepaRG (AID 2283512)
Summary of the method: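 Readout is qRT-PCR of KRT19 mRNA, normalized to ACTB, GAPDH and POLR2A, from HepaRG cells treated 48 h with eight-point half-log dilutions topping at 100 uM. Activity in either direction is scored relative to 0.5% DMSO vehicle.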

[9] = read-out: JUN Transcription Factor, JUN (gene 3725); test: LTEA_HepaRG_JUN: Life Technologies and Expression Analysis (LTEA) Assay for JUN Transcription Factor using HepaRG (AID 2283513)
Summary of the method: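 Cells plated 48 h, medium switched to serum-free induction medium, then dosed 48 h (100 uM top, half-log dilutions, 0.5% DMSO). RNA isolated; JUN measured by qRT-PCR against three housekeeping genes; gain or loss fitted relative to DMSO.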

[10] = read-out: Lipase C (LIPC), LIPC (gene 3990); test: LTEA_HepaRG_LIPC: Life Technologies and Expression Analysis (LTEA) Assay for Lipase C (LIPC) using HepaRG (AID 2283514)
Summary of the method: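 Read-out is LIPC transcript level by TaqMan qRT-PCR, normalized to three housekeeping genes, after 48 h chemical treatment of human HepaRG liver cells. Curves span eight concentrations topping at 100 uM; activity in either direction scored relative to 0.5% DMSO.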

[11] = read-out: Lipoprotein lipase (LPL), LPL (gene 4023); test: LTEA_HepaRG_LPL: Life Technologies and Expression Analysis (LTEA) Assay for Lipoprotein lipase (LPL) using HepaRG (AID 2283515)
Summary of the method: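 Read-out is LPL transcript level by qRT-PCR, normalized to three housekeeping genes and fitted bidirectionally against the DMSO control. Human HepaRG cells received chemicals for 48 h at up to 100 uM.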

[12] = read-out: MicroRNA 122 (MIR122), gene 406906; test: LTEA_HepaRG_MIR122: Life Technologies and Expression Analysis (LTEA) Assay for MicroRNA 122 (MIR122) using HepaRG (AID 2283516); note: the transcript read is the microRNA miR-122
Summary of the method: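 HepaRG plated 48 h, switched to serum-free induction medium, then treated in duplicate for 48 h (100 uM top, half-log steps, 0.5% DMSO vehicle). RNA isolated, qRT-PCR performed, concentration-response fitted both directions relative to DMSO.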

[13] = read-out: matrix metalloproteinase-10 (MMP10), MMP10 (gene 4319); test: LTEA_HepaRG_MMP10: Life Technologies and Expression Analysis (LTEA) Assay for matrix metalloproteinase-10 (MMP10) using HepaRG (AID 2283517)
Summary of the method: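 Gain or loss of MMP10 mRNA is fitted relative to the 0.5% DMSO vehicle. The human hepatic line HepaRG receives a 48-hour serum-free exposure, in duplicate, with a maximum concentration of 100 uM.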

MYC, MYC (gene 4609) = test: LTEA_HepaRG_MYC: Life Technologies and Expression Analysis (LTEA) Assay for MYC using HepaRG (AID 2283518)
Summary of the method: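 Expression changes were scored by TaqMan qRT-PCR with ACTB, GAPDH and POLR2A normalization. Cultures in serum-free induction medium received duplicate 8-point concentration series, highest 100 uM, for 48 h; DMSO (0.5%) served as baseline.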

[14] = read-out: matrix metalloproteinase-3 (MMP3), MMP3 (gene 4314); test: LTEA_HepaRG_MMP3: Life Technologies and Expression Analysis (LTEA) Assay for matrix metalloproteinase-3 (MMP3) using HepaRG (AID 2283519)
Summary of the method: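 HepaRG, human; 48 h dosing, 8 conc. (max 100 uM, half-log), duplicate, 0.5% DMSO. Readout: MMP3 transcript by Fluidigm TaqMan qRT-PCR, ACTB/GAPDH/POLR2A-normalised. Gain or loss fitted vs DMSO.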

[15] = read-out: Paternally Expressed 10 (PEG10), PEG10 (gene 23089); test: LTEA_HepaRG_PEG10: Life Technologies and Expression Analysis (LTEA) Assay for Paternally Expressed 10 (PEG10) using HepaRG (AID 2283520)
Summary of the method: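 HepaRG, 48 h post-plating → serum-free induction medium → 48 h chemical exposure (duplicate, 8-pt, max 100 uM, half-log, 0.5% DMSO) → lysis in RLT → TaqMan qRT-PCR for PEG10, ACTB/GAPDH/POLR2A normalisation.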

[16] = read-out: Nuclear factor NF-kappa-B p105 subunit (Homo sapiens) (UniProt P19838); test: LTEA_HepaRG_NFKB1: Life Technologies and Expression Analysis (LTEA) Assay for Nuclear Factor Kappa B Subunit 1 (NFKB1) using HepaRG (AID 2283521)
Summary of the method: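 NFKB1 transcript was measured by TaqMan qRT-PCR on Fluidigm arrays, normalised to three housekeeping genes and fitted in both directions against 0.5% DMSO. HepaRG cells were dosed in duplicate for 48 h in serum-free induction medium, eight half-log steps from 100 uM.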

[17] = read-out: Protein phosphatase 2A (PPP2R4), PTPA (gene 5524); test: LTEA_HepaRG_PPP2R4: Life Technologies and Expression Analysis (LTEA) Assay for Protein phosphatase 2A (PPP2R4) using HepaRG (AID 2283522)
Summary of the method: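 Readout is PPP2R4 transcript level by microfluidic qRT-PCR after 48 h chemical treatment of human HepaRG liver cells. Concentrations spanned 100 uM downward in half-log steps; gain or loss of signal was fitted relative to DMSO.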

Measured: AC50

Sequence of Hypoxia-inducible factor 1-alpha (Homo sapiens) (Q16665 whole entry, looked up): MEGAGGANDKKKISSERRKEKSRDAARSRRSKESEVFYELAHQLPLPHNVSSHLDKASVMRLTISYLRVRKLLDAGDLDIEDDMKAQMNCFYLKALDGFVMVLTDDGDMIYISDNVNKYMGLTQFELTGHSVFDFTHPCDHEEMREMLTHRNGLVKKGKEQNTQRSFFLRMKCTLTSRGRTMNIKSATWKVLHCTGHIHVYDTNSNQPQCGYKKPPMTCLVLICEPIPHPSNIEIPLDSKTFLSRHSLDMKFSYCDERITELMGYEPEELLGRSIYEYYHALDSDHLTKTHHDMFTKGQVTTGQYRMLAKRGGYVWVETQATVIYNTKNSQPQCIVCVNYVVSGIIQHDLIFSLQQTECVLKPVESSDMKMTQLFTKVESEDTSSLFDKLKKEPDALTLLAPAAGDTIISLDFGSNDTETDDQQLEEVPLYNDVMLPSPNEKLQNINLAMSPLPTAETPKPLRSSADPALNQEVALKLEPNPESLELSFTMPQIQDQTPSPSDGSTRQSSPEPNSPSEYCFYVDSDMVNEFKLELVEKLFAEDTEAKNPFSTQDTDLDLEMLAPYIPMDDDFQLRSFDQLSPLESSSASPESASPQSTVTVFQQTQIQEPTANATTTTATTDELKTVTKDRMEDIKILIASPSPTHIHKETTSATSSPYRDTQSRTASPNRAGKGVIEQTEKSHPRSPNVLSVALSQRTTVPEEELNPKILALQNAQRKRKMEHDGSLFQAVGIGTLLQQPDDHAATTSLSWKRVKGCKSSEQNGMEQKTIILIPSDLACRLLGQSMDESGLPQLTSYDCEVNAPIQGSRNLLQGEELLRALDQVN
Sequence of Nuclear factor NF-kappa-B p105 subunit (Homo sapiens) (P19838 whole entry, looked up): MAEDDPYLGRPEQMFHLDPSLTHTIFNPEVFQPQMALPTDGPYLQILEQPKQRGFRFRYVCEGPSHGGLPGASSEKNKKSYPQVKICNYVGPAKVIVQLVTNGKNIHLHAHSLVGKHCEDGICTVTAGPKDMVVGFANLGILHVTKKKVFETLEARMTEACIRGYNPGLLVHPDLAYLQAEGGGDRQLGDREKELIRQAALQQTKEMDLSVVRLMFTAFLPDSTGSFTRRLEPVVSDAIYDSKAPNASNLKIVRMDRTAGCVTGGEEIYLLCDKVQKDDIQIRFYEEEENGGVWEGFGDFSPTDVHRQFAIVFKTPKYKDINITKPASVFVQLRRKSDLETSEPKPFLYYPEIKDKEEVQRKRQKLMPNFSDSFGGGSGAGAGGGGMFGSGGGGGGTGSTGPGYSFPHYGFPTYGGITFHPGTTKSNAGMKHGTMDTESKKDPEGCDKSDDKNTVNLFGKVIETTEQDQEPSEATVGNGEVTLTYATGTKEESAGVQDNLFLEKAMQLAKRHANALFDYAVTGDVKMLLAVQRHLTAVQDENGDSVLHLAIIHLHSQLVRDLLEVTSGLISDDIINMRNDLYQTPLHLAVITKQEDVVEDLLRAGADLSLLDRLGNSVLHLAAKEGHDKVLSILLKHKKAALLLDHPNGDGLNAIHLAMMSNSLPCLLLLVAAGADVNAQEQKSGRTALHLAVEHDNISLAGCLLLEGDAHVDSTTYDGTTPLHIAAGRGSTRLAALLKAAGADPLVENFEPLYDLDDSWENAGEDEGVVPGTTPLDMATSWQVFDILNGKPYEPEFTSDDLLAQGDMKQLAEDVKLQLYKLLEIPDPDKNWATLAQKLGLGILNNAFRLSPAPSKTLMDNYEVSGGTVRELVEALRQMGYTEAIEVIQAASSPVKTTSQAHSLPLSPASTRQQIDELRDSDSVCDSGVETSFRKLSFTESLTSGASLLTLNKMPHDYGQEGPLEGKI

CCc1ccc(C(=O)NN(C(=O)c2cc(C)cc(C)c2)C(C)(C)C)cc1
active: [2] 50 µM
inactive: all other assays above

O=C1c2ccccc2C(=O)N1SC(Cl)(Cl)Cl
inactive: all assays above

CC(C)OC(=O)Nc1cccc(Cl)c1
inactive: all assays above

O=C(O)CCCOc1ccc(Cl)cc1Cl
active: [15] 10.4 µM
not listed: [16]
inactive: all other assays above

CCOC1Oc2ccc(OS(C)(=O)=O)cc2C1(C)C (configuration not stated)
active: [2] 79.4 µM | [3] 62.3 µM | [5] 79.4 µM | [6] 89.4 µM | [8] 66 µM | [10] 74 µM | [11] 76.4 µM | [12] 78.7 µM | MYC, MYC (gene 4609) 77.7 µM | [15] 28.4 µM | [16] 9.92 µM
inactive: [1] | HGF (gene 3082) | [4] | [7] | [9] | [13] | [14] | [17]

CNC(=O)CSP(=S)(OC)OC
not listed: [16]
inactive: all other assays above
